# Data from PubChem BioAssay (NCI).
# Several values for one entry are separate records, joined by “and”; a condition that tells them apart may be missing. Equal entries are not always repeated. About 83,000 compounds went through this panel and 20% of them were active in at least one assay; those are over-represented in the sample as a whole.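 Cells were grown in 96-well plates and exposed to the test compound at a single concentration for 48 hours; results are reported as percent growth, with values below 10 considered active.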 Activity calls are given as the source filed them.
# Test system: MDA-MB-468 breast
# Assay: NCI-60 one-dose screen, 48 h (100 = growth as untreated, 0 = no growth, -100 = all killed)
# Conditions: 10 µM unless noted
row,Compound,growth
1,CCOC(=O)C(=Cc1ccc(C#N)cc1)C(=O)OCC,15.6% (inactive)
2,CCOc1ccc(/C=C/C=N/NC(N)=S)cc1,80.2% (inactive)
3,COc1ccc2[nH]cc(/C=C3/C(=O)Nc4ccc(F)cc43)c2c1,79.1% (inactive)
4,CCOC(=O)c1ccc2c(c1)c1c(C)c3cccnc3c(C)c1n2C,64.4% (inactive)
5,CCCCCCCCCCCCCCCCNC(=S)N/N=C/c1ccc(O)cc1O,57.1% (inactive)
6,CN1NC(c2ccccc2)NN(C)C1=O,108% (inactive)
7,O=C(CNc1nnc(-c2ccc(Cl)cc2)o1)Nc1ccc(-c2nc3ccccc3s2)cc1,-10.2% (active)
8,CC(=O)O[C@H]1[C@H](CC#CC#CC[C@@H]2C[C@]3(C)[C@H]4CC=C5[C@H]6[C@@H](C)[C@H](C)CC[C@]6(C(=O)NCCN(CCN)CCN)CC[C@@]5(C)[C@]4(C)CC[C@H]3C(C)(C)[C@H]2OC(C)=O)C[C@]2(C)[C@H]3CC=C4[C@H]5[C@@H](C)[C@H](C)CC[C@]5(C(=O)NCCN(CCN)CCN)CC[C@@]4(C)[C@]3(C)CC[C@H]2C1(C)C,1.36% (active)
9,COc1ccc2[nH]cc(-c3nc(N)nnc3-c3cn(C)c4ccc(Br)cc34)c2c1,-31.3% (active)
10,C=C(C)[C@@H]1CC[C@]2(COC(=O)c3cccnc3)CC[C@]3(C)[C@H](CC[C@@H]4[C@@]5(C)CCCN(C(=O)c6cccnc6)C(C)(C)[C@@H]5CC[C@]43C)[C@@H]12,23.3% (inactive)
11,Cc1ccc(C2CC(c3ccc(Nc4nc(NCCO)nc(Nc5ccc(Cl)cc5)n4)cc3)=NN2c2cc(Cl)cc(Cl)c2)cc1 (stereo not given),102% (inactive)
12,O=c1c(Cc2ccc(F)cc2)cc(-c2ccccc2)nn1C/C(=N/O)c1ccccc1,41.2% (inactive)
13,Oc1ccccc1-c1nnc(SCc2ccc(O)c3ncccc23)o1,44.4% (inactive)
14,C=C1C(=O)O[C@H]2[C@H]1CC/C(Cn1cc(-c3ccccc3)nn1)=C\CC[C@@]1(C)O[C@@H]21,-38.5% (active)
15,CC(C)c1ccc(C(=O)Nc2sc3c(c2C#N)CCC(=O)C3)cc1,-45.7% (active)
16,COc1ccc2[nH]c3nc4cnccc4cc3c2c1,117% (inactive)
17,O=C(c1c(F)ccc(NS(=O)(=O)N2CC[C@@H](F)C2)c1F)c1c[nH]c2ncc(-c3cnc(C4CC4)nc3)cc12,54.7% (inactive)
18,CCOC(=O)CC1CSC(c2cccc(Cl)c2)=N1 (stereo not given),108% (inactive)

row,Compound,growth
1,COc1ccc(/C=C2\COc3ccc(O)c(O)c3C2=O)cc1OC,-22.8% (active)
2,Cc1c2cccnc2c(C)c2c1c1cc(CO)ccc1n2C,-48.7% (active)
3,Nc1cc(C(F)(F)F)c(-c2cc(N3CCOCC3)nc(N3CCOCC3)n2)cn1,-51.6% (active)
4,CCSc1nnc2c3cc(Br)ccc3n(C)c2n1,115% (inactive)
5,O=C(CSc1nc2ccccc2c(=O)n1-c1ccc(Cl)cc1)N/N=C/c1ccc(Oc2ccc(Cl)cc2)cc1,-18.6% (active)
6,CCCCCCCC/C=C\CCCCCCCCOc1cccc(CC(=O)NCC[N+]2(C)CCCCC2)c1,52.6% (inactive)
7,O=C1NCCC12CCN(c1c(Cl)cncc1-c1ccc(O)cc1)CC2,84.3% (inactive)
8,O=C(O)CN(CCN(CC(=O)O)CC(=O)O)CCN(CC(=O)O)CC(=O)O,22% (inactive) and 94.6% (inactive) and 89.3% (inactive)
9,COc1ccc(C(O)c2cc3c(N)c(C(=O)Nc4cccc(OC)c4)sc3nc2C)cc1 (stereo not given),5.65% (active)
10,CC/C=C1/C(=O)C=C[C@@H]1C/C=C\CCCC(=O)OC,77.6% (inactive)
11,CC/C(=C/c1c(O)cccc1OC)c1ccc2c(OC)cccc2[o+]1,95.1% (inactive)
12,COc1cc(-c2ccc(NC(=O)NC3CC3)c(OC)c2)ccc1NC(=O)NC1CC1,88.8% (inactive)
13,O=C1NC(=O)/C(=C\c2ccncc2)N1,102% (inactive)
14,CCOc1ccc(/C=N/Nc2cc(C)nc3ccc(Br)cc23)cc1,65.2% (inactive)
15,CCOP(=O)(OCC)OC[C@]12CCC(C)(C)C[C@H]1C1=CC[C@@H]3[C@@]4(C)C/C(=C\c5cccnc5)[C@H](OP(=O)(OCC)OCC)C(C)(C)[C@@H]4CC[C@@]3(C)[C@]1(C)CC2,-0.445% (active)
16,COc1c(B(O)O)cc(F)cc1-c1nc2ccc3[nH]ncc3c2c2c1CCCC2,-4.35% (active)
17,O=C(O)c1cn(C2CC2)c2cc(N3CCN(Cc4cc(Cl)ccc4O)CC3)c(F)cc2c1=O,81.9% (inactive)
